The whole screen tested about 63,000 compounds, of which about 1,100 (1.7%) were called active. The sample holds actives, similar compounds and a random draw of the others, so the mix is not that of the screen. Rule as the data show it: active = cytotoxicity above about 50%; inactive = the rest. Entries with a potency or affinity are not part of this list.
assay: HPDE-C7 pancreatic duct cell viability loss – fluorescence, HTS (AID 430); settings: HPDE-C7 pancreatic duct cells viability, at 10 µM, hits give high values;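 also: cells exposed to compound for 48 hours before viability readout; 0% = vehicle and 100% = reference cytotoxic drug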

Structure (SMILES)	cytotoxicity
COc1ccc(C(C)=O)cc1COC(=O)c1cc(C)oc1C	2.5% (inactive)
Cc1c(C(=O)OCC2CCCO2)[nH]c2c1C(=O)CC(c1ccco1)C2 (stereo not given)	62.4% (active)
Fc1ccc(-c2ccc(-c3nn4c(-c5ccco5)nnc4s3)o2)cc1	73.5% (active)
O=C1NC(c2ccccc2)(C(F)(F)F)SC2=NCCCN12 (stereo not given)	-2.2% (inactive)
CC(=O)Nc1ccc(NC(=O)c2cccc(C(=O)OC(C)C)n2)cc1	-2.2% (inactive)
COCCCN1C(=O)c2[nH]nc(-c3ccccc3O)c2C1c1cccc(Cl)c1 (stereo not given)	13.3% (inactive)
Cc1csc(NC(=O)CSc2ncnc3c2cnn3-c2ccccc2Cl)n1	19.7% (inactive)
CN1CCN(CCCNC(=O)c2cc3c(-c4ccc(Cl)cc4)nn(C)c3s2)CC1	13.3% (inactive)
COc1cccc(-c2nc(NC(C)(C)C)c3ccccc3n2)c1O	10.9% (inactive)
CN(CCc1ccccn1)Cc1ccc(Cl)cc1Cl	3.3% (inactive)
CN1/C(=C\C(=O)c2ccco2)C(C)(C)c2ccccc21	-14.9% (inactive)
CCOC(=O)C(C)Oc1cccc2c(=O)n(CC(=O)N3CCN(C(=O)OCC)CC3)ccc12 (stereo not given)	-8.4% (inactive)
COc1ccc(C(=O)NCCn2cc(SCC(=O)Nc3cc(C)on3)c3ccccc32)cc1OC	-41% (inactive)
COc1ccccc1-c1cc(C(F)(F)F)nc(S(=O)(=O)CCCC(=O)N2CCCCC2C)n1 (stereo not given)	88.8% (active)
CCOC(=O)Cc1cc(=O)n(-c2nc3ccccc3s2)[nH]1	75.9% (active)
COc1ccc(-c2cnc(N)nc2-c2ccc(OC)cc2O)cc1	-4% (inactive)
O=C(Nc1ccccn1)c1ccc2ccccc2n1	-1.6% (inactive)
O=C1SC(SCc2ccccc2)=N/C1=C\c1ccco1	2.6% (inactive)
CCOC(=O)N1CCN(C(=O)C(CC(C)C)NC(=O)C2CCCCC2)CC1 (stereo not given)	-6.8% (inactive)
Cc1nc(SCC(=O)N2CCN(c3ccccc3)CC2)c2oc3ccccc3c2n1	48.5% (inactive)

Structure (SMILES)	cytotoxicity
COc1cc(O)c(NC(C)=O)c2nonc12	-7.7% (inactive)
COc1cc(C(=O)Nc2nc3ccccc3[nH]2)cc(OC)c1OC	-19.5% (inactive)
CCc1ccccc1NC(=O)C(CC)Sc1nc2cc3c(cc2c(=O)n1Cc1ccco1)OCO3 (stereo not given)	2.1% (inactive)
CCc1n[nH]c2c1/C(=N\O)CC(c1ccccc1)C2 (stereo not given)	-1.4% (inactive)
COc1ccc(-n2nnnc2-c2cccc(OC)c2)cc1	68.4% (active)
C=CCn1c(N)c(C(=O)OCCC)c2nc3ccccc3nc21	5.2% (inactive)
COc1ccccc1CN1C(=O)CCC1(C)C(=O)NC1CCCCCC1 (stereo not given)	-12.9% (inactive)
O=C(NCC(c1cccnc1)N1CCOCC1)c1cccs1 (stereo not given)	-33.1% (inactive)
CCOCCOC(=O)c1[nH]c2c(c1C)C(=O)CC(c1ccc(N(C)C)cc1)C2 (stereo not given)	-3.3% (inactive)
O=C(c1cc(-c2cccs2)on1)N1CCN(c2ccccc2)CC1	51.3% (active)
CC(C)N1C(=O)CCC1C(=O)NC1CCCC1 (stereo not given)	-3.8% (inactive)
CCN=C1SC(C(=O)NCCc2ccccc2)CC(=O)N1CC (stereo not given)	5.8% (inactive)
COc1ccc(NC(=O)c2cnc3ccccn3c2=O)c(OC)c1	1% (inactive)
CSc1ncc(Cl)c(C(=O)Nc2ccc(S(=O)(=O)N3CCOCC3)cc2)n1	7.9% (inactive)
COc1ccc(-n2nc(C(=O)N3CCC(C#N)CC3)c3c4ccccc4n(C)c3c2=O)cc1	-4.7% (inactive)
CC(NC(=O)c1cc2c(=O)n(C)c3ccccc3c2n1C)c1ccc2c(c1)OCCO2 (stereo not given)	38.8% (inactive)
O=S1(=O)C=C(Sc2nc3ccccc3s2)c2ccccc21	109% (active)
N#Cc1cc2c(nc1SCC(=O)NCc1ccc3c(c1)OCO3)CCCCC2	-27.8% (inactive)
CC(=O)N1CCN=C1SCc1ccccc1	3% (inactive)
CC1=CC(C)(C)N2C(=O)C3(C(C#N)=C(N)Oc4cc(C)oc(=O)c43)c3cccc1c32 (stereo not given)	1.3% (inactive)

Structure (SMILES)	cytotoxicity
COc1cc(C)c(C(C)C)cc1S(=O)(=O)N1CCN(C)CC1	-22.7% (inactive)
Cc1nnc2sc(-c3cccc(NC(=O)c4ccc(-c5cccc(Cl)c5)o4)c3)nn12	0.6% (inactive)
CCOC(=O)c1c(CN2CCN(CCO)CC2)n(C)c2cc(Br)c(OC)cc12	77% (active)
COc1ccc(S(=O)(=O)NCCc2csc(C)n2)cc1C	0.1% (inactive)
O=S(=O)(Nc1ccc2c(c1)nc1n2CCN(Cc2ccccc2)C1)c1ccccc1	2.6% (inactive)
CC1CCN(S(=O)(=O)c2ccc(NC(=O)c3cccs3)cc2)CC1	19.6% (inactive)
CC1(C)Cc2c(C#N)c(N3CCN(C(=O)c4ccco4)CC3)nc(-c3ccco3)c2CS1	51.7% (active)
CCOC(=O)N1CCC(N2CCN(S(=O)(=O)c3ccc(NC(C)=O)cc3)CC2)CC1	-12.8% (inactive)
CN(C)c1ccc(CNC(=O)C2CCN(S(=O)(=O)c3ccc4c(c3)CCC(=O)N4)CC2)cc1	3.1% (inactive)
N#CC1=C2SCC(O)(c3ccccc3)N2C(=O)CC1c1ccccc1 (stereo not given)	70% (active)
CCCSc1nc(C)cc(=O)[nH]1	1.4% (inactive)
CCCc1ccc(OCC(=O)O)cc1	3% (inactive)
Cc1ccc(C)c(N2CCN(C(=O)C3CCN(c4nc(C)cc(C)n4)CC3)CC2)c1	11.3% (inactive)
CCCC1COC(Cn2cncn2)(c2ccc(C)cc2)O1 (stereo not given)	-5.7% (inactive)
CC(=O)Nc1nc2c(F)cccc2s1	9.8% (inactive)
Cc1ccc2c(c1)c1c(n2CC(O)Cn2nc(C)c(Br)c2C)C(=O)CCC1 (stereo not given)	-7.3% (inactive)
CCC(C)(C)NC(=O)C(c1ccccc1F)N(Cc1ccco1)C(=O)Cn1nnc2ccccc21 (stereo not given)	2.4% (inactive)
COC(=O)CCC(=O)Nc1sc2c(c1C#N)CCCC2	-8% (inactive)
Cc1ccc(CCNC(=O)C2CCCN(c3nc4ccccc4o3)C2)cc1 (stereo not given)	-18% (inactive)
CC1(C)CC(n2c(NCCO)nc3c(c2=O)C2(CCCC2)Cc2ccccc2-3)CCO1 (stereo not given)	56.4% (active)
